Reference: PubChem BioAssay (NCATS)
Values joined by “and” are separate entries in the source; they are usually repeats but may differ in a detail not shown here. Identical values can stand only once. Records with an inconclusive call do not appear. Where a call stands in place of a potency, no number is given. Values without a mark were called inactive. Active and inactive are the calls of the source. The call rests on the fitted dose curve; in most records, active means well fitted curve in the direction sought with a large enough effect; inconclusive means small, poorly fitted or top-dose-only effect, or another doubt; inactive means no such curve, though single readings can be large; an effect the other way counts as inactive or inconclusive.

Legend:
[1] = Viability qHTS for spleen associated tyrosine kinase inhibitor (SYKi) drug resistant MV4-11 cells (AID 1963824); further: nearly all actives have a fitted effect of over 35% in size
In short: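 SYK-inhibitor-resistant MV4-11 AML cells were seeded at 500 per well onto compound and cultured 72 hours (37 °C, 5% CO2). CellTiter-Glo was then added, and after 10 min at room temperature, luminescence gave viability.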

[2] = Quantitative highthroughput screen to assess conditional lethalithy of NOMO1 cells grown in RPMI1640 with untreated serum (RPMI+s) (AID 1963876); further: nearly all actives have a fitted effect of over 35% in size
In short: (§1)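 Each medium arm—HPLM with 10% dialyzed FBS, or RPMI1640 with 5 mM glucose and 10% untreated or dialyzed FBS—was screened against an 11-point, 3-fold compound titration for 48 h at 37 °C, with CellTiter-Glo luminescence as endpoint.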

[3] = Quantitative highthroughput screen to assess conditional lethalithy of NOMO1 cells grown in RPMI1640 with dialyzed fetal bovine serum (RPMI+ds) (AID 1963877); further: nearly all actives have a fitted effect of over 30% in size; on Viability: series mostly up to about 46 µM
In short: as §1

[4] = Cellular viability qHTS for adrenocortical cancer (ACC) cell line NCI-H295R (AID 1963990); further: nearly all actives have a fitted effect of over 60% in size
In short: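 IC50 and maximal efficacy derive from four-parameter logistic modelling of titration curves, with reads scaled between DMSO-only wells (0%) and doxorubicin hydrochloride (100% inhibition). Compounds spanned up to 46 uM over 48 h.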

[5] = Quantitative highthroughput screen to assess conditional lethalithy of NOMO1 cells grown in Human Plasma-Like Medium with dialyzed fetal bovine serum (HPLM+ds) (AID 1963878); further: nearly all actives have a fitted effect of over 35% in size
In short: as §1

[6] = Quantitative highthroughput screen to assess conditional lethalithy of P12 Ichikawa cells grown in RPMI1640 with untreated serum (RPMI+s) (AID 1963881); conditions: Potency: viability; further: nearly all actives have a fitted effect of over 35% in size; on Viability: series mostly up to about 46 µM
In short: as §1

[7] = Quantitative highthroughput screen to assess conditional lethalithy of SEM cells grown in Human Plasma-Like Medium with dialyzed fetal bovine serum (HPLM+ds) (AID 1963882); further: nearly all actives have a fitted effect of over 35% in size; on Viability: series mostly up to about 46 µM
In short: as §1

[8] = Quantitative highthroughput screen to assess conditional lethalithy of P12 Ichikawa cells grown in Human Plasma-Like Medium with dialyzed fetal bovine serum (HPLM+ds) (AID 1963879); conditions: Potency: viability; further: nearly all actives have a fitted effect of over 35% in size; on Viability: series mostly up to about 46 µM
In short: as §1

[9] = Quantitative highthroughput screen to assess conditional lethalithy of P12 Ichikawa cells grown in RPMI1640 with dialyzed fetal bovine serum (RPMI+ds) (AID 1963880); conditions: Potency: P12-Ichikawa viability; further: nearly all actives have a fitted effect of over 35% in size
In short: as §1

[10] = Quantitative highthroughput screen to assess conditional lethalithy of SEM cells grown in RPMI1640 with unreated serum (RPMI+s) (AID 1963883); further: nearly all actives have a fitted effect of over 35% in size
In short: as §1

[11] = Quantitative highthroughput screen to assess conditional lethalithy of SEM cells grown in RPMI1640 with dialyzed fetal bovine serum (RPMI+ds) (AID 1963884); further: nearly all actives have a fitted effect of over 35% in size; on Viability: series mostly up to about 46 µM
In short: as §1

[12] = Cellular viability qHTS for adrenocortical cancer (ACC) cell line SW-13 (AID 1963989); conditions: SW-13 ACC cells viability, CellTiter-Glo, 48 h; activity (max response): active compounds read low; further: nearly all actives have a fitted effect of over 65% in size;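 on activity (max response): cells grown in serum-free medium with ITS supplement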
In short: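 Luminescent ATP read-out (CellTiter-Glo, 20 min at room temperature) measured metabolically competent SW-13 cells after 48 h compound treatment. Final concentrations spanned up to 46 uM; bortezomib served as positive control.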
Potency means the concentration at half of the fitted maximal effect.

| SMILES | Potency [1] | Potency [2] | Potency [3] | Potency [4] | Potency [5] | Potency [6] | Potency [7] | Potency [8] | Potency [9] | Potency [10] | Potency [11] | activity (max response) [12] | Potency [12] |
| --- | --- | --- | --- | --- | --- | --- | --- | --- | --- | --- | --- | --- | --- |
| Cc1cccc(C)c1OCC(=O)N[C@@H](Cc1ccccc1)[C@@H](O)C[C@H](Cc1ccccc1)NC(=O)[C@H](C(C)C)N1CCCNC1=O | 23.7 µM (active) | inactive | inactive | 16.4 µM (active) |  |  |  |  |  |  |  |  |  |
| CNCCN(C)Cc1cn[nH]c1-c1ccc(OC2CC(OCCC3CCOCC3)C2)cc1 (configuration not stated) | 14.8 µM (active) | inactive | inactive | inactive | inactive | inactive |  |  |  |  |  |  |  |
| Cc1cccc(-c2nn(C(=S)Nc3ccccc3)cc2-c2ccnc3ccccc23)n1 | 18.6 µM (active) | inactive | inactive | inactive | inactive | inactive | inactive |  |  |  |  |  |  |
| c1cc(-c2sc(-c3ccncc3)c(-c3ccncc3)c2-c2ccncc2)ccn1 | 18.6 µM (active) | inactive | inactive |  |  | inactive | 2.96 µM (active) | inactive | inactive | 2.35 µM (active) | 2.64 µM (active) |  |  |
| N#CC(c1ccc(Cl)cc1)c1c(Cl)cc(-n2ncc(=O)[nH]c2=O)cc1Cl (configuration not stated) | 26.3 µM (active) | inactive | inactive |  | inactive | inactive | inactive |  |  |  | inactive |  |  |
| COc1ccc(-c2cc3nccn3c(Nc3ncccc3C(N)=O)n2)cc1OC | 0.206 µM (active) | inactive | inactive | inactive |  | inactive |  | inactive | inactive |  |  | -18.6% |  |
| CCCCC(F)(F)[C@@]1(O)CC[C@H]2[C@H](CC(=O)[C@@H]2CCCCCCC(=O)O)O1 | 0.0295 µM (active) | inactive | inactive | inactive |  | inactive | inactive | inactive | inactive |  | inactive | 8.13% |  |
| Cc1cc2c(cc1C1(c3ccc(C(=O)O)cn3)CC1)C(C)(C)CCC2(C)C | 0.468 µM (active) | inactive | inactive | inactive |  | inactive | inactive | inactive | inactive | inactive | 0.0662 µM (active) | 9.77% |  |
| CN1CCN(C2=Nc3cc(Cl)ccc3Nc3ccccc32)CC1 | inactive | inactive | inactive |  |  | inactive |  | inactive | inactive |  |  | -14.9% |  |
| Nc1cccc2c1C(=O)N(C1CCC(=O)NC1=O)C2=O (configuration not stated) | inactive | inactive | inactive | inactive |  | 16.6 µM (active) |  |  | 14.8 µM (active) |  |  | 11.8% |  |
| CC1(C)O[C@@H]2C[C@H]3[C@@H]4CCC5=CC(=O)C=C[C@]5(C)[C@@H]4[C@@H](O)C[C@]3(C)[C@]2(C(=O)CO)O1 | inactive | inactive | inactive | inactive | inactive |  |  |  |  |  |  | -5.21% |  |
| COc1cc([C@@H]2c3cc4c(cc3[C@H](O)[C@H]3COC(=O)[C@@H]23)OCO4)cc(OC)c1OC | 0.372 µM (active) | 0.418 µM (active) | 0.526 µM (active) | 0.501 µM (active) |  |  | 0.296 µM (active) | 0.332 µM (active) | 0.469 µM (active) | 0.296 µM (active) | 0.264 µM (active) |  | 0.631 µM (active) |
| COc1cc(C(C)C)c(Oc2cnc(NC(CO)CO)nc2N)cc1I | 14.8 µM (active) | inactive | inactive | inactive | inactive | inactive | inactive |  | inactive |  |  | -4% |  |
| O=C1NC(=O)C(c2ccccc2[N+](=O)[O-])=C1Nc1ccc(O)c(Cl)c1 | 16.6 µM (active) | 18.7 µM (active) | 18.7 µM (active) | inactive |  |  | 16.6 µM (active) |  | 14.8 µM (active) |  |  | -17.3% |  |
| CC(C)(Sc1ccc(CCN(CCCCC2CCCCC2)C(=O)NC2CCCCC2)cc1)C(=O)O | 18.6 µM (active) | inactive | inactive | inactive | inactive | inactive | inactive |  |  | inactive | inactive | 4.08% |  |
| CC(C)c1cnn2c(NCc3ccccc3)cc(NCCCCCCN)nc12 | 14.8 µM (active) | inactive | inactive | 25.1 µM (active) |  | inactive | inactive |  | inactive | inactive | inactive |  |  |
| O=S(=O)(c1cccc2cnccc12)N1CCCNCC1 | inactive | inactive | inactive | inactive |  | inactive | inactive |  |  |  | inactive | 2.02% and -0.384% |  |
| Clc1ccc(C(c2ccc(Cl)cc2)n2cc[n+](CC(OCc3ccc(Cl)cc3Cl)c3ccc(Cl)cc3Cl)c2)cc1 (configuration not stated) | 1.86 µM (active) | 20.9 µM (active) | 26.4 µM (active) | 8.91 µM (active) | 26.4 µM (active) | 20.9 µM (active) | 16.6 µM (active) |  |  | 13.2 µM (active) | 20.9 µM (active) |  | 5.01 µM (active) |
| Cc1ccc(Nc2cc(-c3cccc(N4C(=O)c5ccccc5C4=O)c3)ncn2)cc1NS(C)(=O)=O | 16.6 µM (active) | inactive | inactive |  | inactive | inactive |  |  | inactive | inactive |  |  |  |
